Assay results as given in PubChem BioAssay (NCI).
About 83,000 compounds went through this panel and 20% of them were active in at least one assay; those are over-represented in the sample as a whole.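 Percent growth is the endpoint: 0 to 100 indicates growth inhibition (40 means 60% inhibition), 0 means no net growth, and negative values indicate cell death.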 Values without a mark were called inactive. The source made the active and inactive calls. Rule for the calls: active = growth percent below 10; inactive = the rest.

tested on: MDA-MB-468 breast; test: NCI-60 one-dose screen, 48 h (100 = growth as untreated, 0 = no growth, -100 = all killed); details: 10 µM unless noted

Structure (SMILES) | growth
COc1ccc(N2CCN(c3nc(-c4cc(OC)c(OC)c(OC)c4)nc4ccccc34)CC2)cc1 | 76.2%
C=C(C)[C@@H]1CC[C@]2(COC(C)=O)CC[C@]3(C)[C@H](CC[C@@H]4[C@@]5(C)CCCN(C(C)=O)C(C)(C)[C@@H]5CC[C@]43C)[C@@H]12 | -49.5% (active)
O=C(CCCCCCNC(=O)C(O)(O)C(F)(F)F)Nc1ncc(-c2ccccc2)s1 | -25% (active)
COc1cc(-c2cc(-c3nc4ccc(F)cc4[nH]3)[nH]n2)cc(OC)c1OC | 16.6%
CCCCCCCCCCCCNC(=O)[C@H]1CSC(c2ccsc2)N1 (some centres undefined) | -74.1% (active)
C=CCN1C(=O)c2ccccc2C1=O | 107%
CCC(c1ccc(OC)cc1)C(CC)c1ccc(O)c(CN2CCCC2)c1 (centres undefined) | -45% (active)
CCOC(=O)n1cc(C2=C(c3cn(C)c4ccccc34)COC2=O)c2ccccc21 | 29.5%
COc1ccc(C(=O)Nc2ncc(Cc3ccc(F)cc3)s2)cc1 | 22.4%
O=C(CNc1nnc(-c2cccnc2SCc2ccccc2)s1)Nc1nc(Cl)cc(Cl)n1 | 112%
COc1ccc(NS(=O)(=O)c2ccc(C)cc2)c([N+](=O)[O-])c1 | 86.6%
N=C(N)c1ccc(-c2ccc(-c3ccc(F)cc3)s2)nc1 | 25.1%
Cc1ccc(C(c2c(O)c3cc(Br)ccc3[nH]c2=O)c2c(O)c3cc(Br)ccc3[nH]c2=O)cc1 | 94.7%
COc1ccccc1/C=C(/C(=O)c1ccccc1)c1ccccc1 | 101%
